Compound activity: PubChem BioAssay, several laboratories
The full list was thinned out, with hits kept by preference.
YopH PTP inh = blocks Yersinia enterocolitica YopH tyrosine phosphatase. fluorescence Ex485/Em525. inhibition, % (concentration not given with the values). 140,000 compounds, 0.16% hits. AID 898; in the data active = inhibition above about 50%
Mtb RmlCD inh = blocks M. tuberculosis RmlC and RmlD coupled enzymes | P9WH09+P9WH11 | RmlC+RmlD coupled enzyme assay, percent inhibition; primary screen in compound mixtures | inhibition, % at 3.6 µM | 160,000 compounds, 0.03% hits; in the data active = inhibition mostly above about 34%, no sharp cut-off; inconclusive = no clear call, values can overlap the other calls; inactive = mostly below about 22%
Target sequence (P9WH09 whole entry, looked up): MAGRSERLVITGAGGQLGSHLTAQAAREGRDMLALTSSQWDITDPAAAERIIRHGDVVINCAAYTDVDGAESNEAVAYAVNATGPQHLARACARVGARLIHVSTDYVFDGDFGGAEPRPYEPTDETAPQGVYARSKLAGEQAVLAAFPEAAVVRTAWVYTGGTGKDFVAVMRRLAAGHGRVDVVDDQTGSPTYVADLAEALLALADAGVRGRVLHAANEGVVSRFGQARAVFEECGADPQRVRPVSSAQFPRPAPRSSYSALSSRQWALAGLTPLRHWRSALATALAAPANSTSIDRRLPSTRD
Target sequence (P9WH11 whole entry, looked up): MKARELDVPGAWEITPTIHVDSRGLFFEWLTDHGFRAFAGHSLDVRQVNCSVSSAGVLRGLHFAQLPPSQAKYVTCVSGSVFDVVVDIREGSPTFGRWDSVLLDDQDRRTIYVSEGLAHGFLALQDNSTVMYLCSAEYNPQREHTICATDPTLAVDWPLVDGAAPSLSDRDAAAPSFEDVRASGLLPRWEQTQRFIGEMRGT
Of the large screens only hits and unclear results are named; the others gave an inactive call.

O=C(O)c1ccccc1SCC(=O)N1c2ccccc2Sc2ccccc21	YopH PTP inh 60
CCNc1nc(NCC)n2c(SCC(=O)Nc3ccccc3[N+](=O)[O-])nnc2n1	none (no result: Mtb RmlCD inh)
CC(=O)Nc1ccc(-c2nnc(SCC(=O)n3c4c(c5ccccc53)CCCC4)n2C)cc1	YopH PTP inh 75.3 (no result: Mtb RmlCD inh)
COC(=O)c1cc(=O)c2cccc(OC)c2[nH]1	Mtb RmlCD inh 62.4 (no result: YopH PTP inh)
CCNC(=O)c1cc2c(=O)n3cccc(C)c3nc2n(CCc2ccccc2)c1=N	Mtb RmlCD inh 32.2
COc1ccccc1CNC(=O)c1ccc(N2CCOCC2)c([N+](=O)[O-])c1	none (no result: YopH PTP inh)
CCOC(=O)c1c2c(n(C)c1C)C(=O)C(=O)c1ccc(Br)cc1-2	YopH PTP inh 88.5 (no result: Mtb RmlCD inh)
O=C(CCN1C(=O)C2C3CC(C(Br)C3Br)C2C1=O)OCC(=O)c1ccccc1 (centres undefined)	none (no result: Mtb RmlCD inh)
c1csc(-c2csc3ncnc(NCCCN4CCOCC4)c23)c1	none (no result: Mtb RmlCD inh)
CCc1nc(SCC(=O)O)c(C#N)cc1C	none
CN1CCNC(=O)C1CC(=O)NCCc1ccccc1F (centres undefined)	none (no result: YopH PTP inh)
COc1ccc(CC2(C)OC(c3ccc([N+](=O)[O-])cc3)=NN2C(C)=O)cc1 (centres undefined)	none (no result: YopH PTP inh)
O=C(N/N=C/c1ccc(O)cc1)/C(=C/c1ccccc1)CCO	none
O=C(CSc1ncn[nH]1)c1ccc2c(c1)OCO2	YopH PTP inh 57
CCO/C=C1/C(=O)N(Cc2ccccc2)C(=O)c2ccccc21	YopH PTP inh 101.4
CC(C)(C)C(=O)[C@@H]1[C@@H]2C(=O)N(c3ccc4c(c3)OCCO4)C(=O)[C@@H]2C2c3ccccc3C=CN21 (some centres undefined)	none (no result: Mtb RmlCD inh)
CC(=O)N(C)C1=C(O)c2ccccc2C(=O)C1=O	none (no result: Mtb RmlCD inh)
CN(C)c1nc(/C=C(\C#N)C(N)=O)c(Cl)n1-c1ccc(F)cc1	none (no result: YopH PTP inh)
CC(=O)Nc1nonc1NC(C)=O	none
C=CCSC1=NN2CCS(=O)(=O)N=C2S1	none (no result: YopH PTP inh)
N#Cc1c(N)nc2c(c1-c1ccc(F)cc1)c(=O)nc1sccn12	none (no result: YopH PTP inh)
Cc1ccc(-c2nnc(SCC(=O)n3c4c(c5ccccc53)CCCC4)o2)cc1	none
O=c1nccc(Nc2ccccc2)[nH]1	none (no result: YopH PTP inh)
CCN1CCN(CCCNC(=O)c2cc3cc4ccc(OC)cc4nc3o2)CC1	none
Cc1oc2ccccc2c1-c1cn2c(n1)SCC2	YopH PTP inh 55.4 (no result: Mtb RmlCD inh)
C=CC#CC1(O)CC(C)N(C)CC1C (centres undefined)	none (no result: YopH PTP inh)
Cc1cc(C)c2c(N)c(C(=O)N/N=C/c3cccs3)sc2n1	Mtb RmlCD inh 54.9 (no result: YopH PTP inh)
COc1ccc(N2C(=O)[C@@H]3[C@H](C2=O)[C@H]2c4ccccc4C=CN2[C@@H]3C(=O)Nc2ccccc2)cc1	none
CCNC(=S)Nc1cc(OCC)c(NC(=O)c2cccs2)cc1OCC	none (no result: Mtb RmlCD inh)
CCCCOC(C)n1cc(F)c(=O)[nH]c1=O (centres undefined)	none
CCO/C=C1/C(=O)N(CC)c2ccccc21	none (no result: Mtb RmlCD inh)
CCOC(=O)c1c(C)oc2c1c(C=NCC1CCCO1)c(O)c1ccccc12 (centres undefined)	none
S=c1[nH]nc(-c2ccc(Cl)cc2)n1/N=C/C=C/c1ccco1	none (no result: YopH PTP inh)
O=C(NCc1ccco1)C1CCCN(S(=O)(=O)Cc2ccccc2)C1 (centres undefined)	none (no result: Mtb RmlCD inh)
CCOC(=O)c1ccc(NS(=O)(=O)c2cc(-c3nnnn3C(C)C)ccc2OC)cc1	YopH PTP inh 62 (no result: Mtb RmlCD inh)
COc1ccc(C2=Nc3cccc4cccc(c34)N2)cc1	none
Cc1nnnn1CC(=O)Nc1cccc([N+](=O)[O-])c1	none (no result: YopH PTP inh)
CCN1c2ccccc2N(C)C1(C)c1ccccc1 (centres undefined)	YopH PTP inh 92
O=c1[nH][nH]c(=S)n1-c1ccccc1C(F)(F)F	none (no result: YopH PTP inh)
CCOC(=O)C(=CNc1ccc2c(c1)c1ccccc1n2CC)C(=O)OCC	none (no result: YopH PTP inh)
CCC(=O)Oc1ccc2c(C)c(Cl)c(=O)oc2c1	Mtb RmlCD inh 43
COC(=O)Cc1c(C)c2cc(Cl)c(OC(=O)c3ccco3)cc2oc1=O	none
NC(=O)c1cc[n+](CC2=C(C(=O)O)N3C(=O)[C@@H](NC(=O)C(c4ccccc4)S(=O)(=O)[O-])[C@H]3SC2)cc1 (some centres undefined)	none (no result: Mtb RmlCD inh)
CNC(=S)N/N=C/c1cc(Br)cc(Br)c1O	none
CC(=O)Nc1cc(OC(C)=O)c2nonc2c1OC(C)=O	YopH PTP inh 75.9 (no result: Mtb RmlCD inh)
CC(=O)c1cccc(NC(=O)C(=O)c2cn(CC(=O)N3CCCCC3)c3ccccc23)c1	none (no result: YopH PTP inh)
O=C(COc1cc(Cl)c(Cl)cc1Cl)Nc1ccc([N+](=O)[O-])cc1Cl	none (no result: YopH PTP inh)
COc1ccc(/C=N/NC(=O)c2sc3nc(C)cc(C)c3c2N)cc1	none (no result: YopH PTP inh)
Cc1cc(C)nc(SCC(=O)Oc2ccc3oc(=O)cc(C)c3c2)n1	YopH PTP inh 51.5
CCn1c(COc2ccc(C)cc2)nnc1SCc1nc2ccccc2[nH]1	none
O=C(CSc1ncn[nH]1)c1ccc2c(c1)OCCO2	none
CCCn1c(=N)c(C(=O)NCC2CCCO2)cc2c(=O)n3cccc(C)c3nc21 (centres undefined)	Mtb RmlCD inh 108.9
O=[N+]([O-])c1ccccc1SN(Cc1ccccc1)c1ccccn1	none
N#CC(=C=[N-])c1nc2ccccc2nc1-[n+]1cccc(NC(=O)c2cccs2)c1	none (no result: YopH PTP inh)
O=C(CSc1nnc(-c2ccccc2)o1)n1c2c(c3ccccc31)CCCC2	YopH PTP inh 56.0
CN(C(=O)COC(=O)CCc1c[nH]c2ccccc12)C(c1ccccc1)c1ccccc1	none
CCc1ccc(S(=O)(=O)/N=C2/C=C(Sc3ncn[nH]3)C(=O)c3ccccc32)cc1	YopH PTP inh 93
Nc1cccc(C2=Nc3cccc4cccc(c34)N2)c1	YopH PTP inh 62
CCOC(=O)N1CCN(c2cc(NCCC(=O)O)c3c4c(onc24)-c2ccccc2C3=O)CC1	YopH PTP inh 87
CC(=O)C(C(C)=O)C1(O)C(=O)c2ccccc2C1=O	YopH PTP inh 98
COC1=C(N)C(=O)c2nc(-c3nc(C(=O)O)c(C)c(-c4ccc(OC)c(OC)c4O)c3N)ccc2C1=O	YopH PTP inh 101 (no result: Mtb RmlCD inh)
CCOC(=O)CC(=O)CSc1nc(CC)c(C)cc1C#N	Mtb RmlCD inh 36 (no result: YopH PTP inh)
CCOC(=O)C1=C(CN2CCN(CCC#N)CC2)NC(=O)NC1c1ccc2c(c1)OCO2 (centres undefined)	none (no result: YopH PTP inh)
CCOC(=O)c1c(C)oc2c1c(C=NCc1ccccn1)c(O)c1ccccc12	YopH PTP inh 56.6
O=C(COC(=O)c1ccc([N+](=O)[O-])s1)Nc1ccccc1	YopH PTP inh 50.5
O=C(NCc1ccccc1)C1CCCN1S(=O)(=O)c1cccc2cccnc12 (centres undefined)	YopH PTP inh 80.2 (no result: Mtb RmlCD inh)
CC(C)Cc1nc2sc3c(c2c(=O)n1N)CC(C)(C)OC3	none (no result: YopH PTP inh)
COc1ccc(NC(=O)/C(=C\c2cccnc2)NC(=O)c2cccs2)cc1	none
CCOC(=O)/C(=C\c1cn(C)c2ccccc12)[N+](=O)[O-]	none (no result: Mtb RmlCD inh)
Clc1ccc(-c2ccccc2)nn1	none (no result: YopH PTP inh)
O=C(O)c1ccccc1SCC(=O)N1CCCCC1	none
CN1c2ccccc2N(C)C1(C)c1ccccc1	YopH PTP inh 85
O=C(c1ccco1)[C@@H]1[C@@H]2C(=O)N(c3ccccc3)C(=O)[C@@H]2C2c3ccccc3C=CN21 (some centres undefined)	YopH PTP inh 82 (no result: Mtb RmlCD inh)
CC(=O)[C@@H]1[C@@H]2C(=O)N(Cc3ccccc3)C(=O)[C@@H]2C2c3ccccc3C=CN21 (some centres undefined)	none
COc1ccc(-c2nnc3ccc(SCC(=O)Nc4nc5ccccc5s4)nn23)cc1OC	none
CC(C)(C)c1ccc(NC(=O)COC(=O)c2ccc([N+](=O)[O-])s2)cc1	none
CC1(N(O)/C=C2\C=CC=CC2=O)CCCCC1=O (centres undefined)	none (no result: YopH PTP inh)
COC(=O)c1nc(-c2ccc3c(n2)C(=O)C(N)=C(OC)C3=O)c(N)c(-c2ccc(OC)c(OC)c2O)c1C	none (no result: YopH PTP inh)
